Measurements from the supplement of paper PMC3334620.
The full ranking holds about 33,000 sequences; the median of “E-score (-0.5 to 0.5)” is about -0.0014, and the highest 2% start at about 0.25. The full list was thinned out, with the highest values kept by preference.

The sequences below were run against T1, Cad1 (UniProt P24813) (assay: PBM E-score (8-mer binding enrichment) (E-score (-0.5 to 0.5)); higher = stronger / more preferred TF binding). Conditions: protein concentration: 100 nM; construct: GST-full length.
T1 sequence: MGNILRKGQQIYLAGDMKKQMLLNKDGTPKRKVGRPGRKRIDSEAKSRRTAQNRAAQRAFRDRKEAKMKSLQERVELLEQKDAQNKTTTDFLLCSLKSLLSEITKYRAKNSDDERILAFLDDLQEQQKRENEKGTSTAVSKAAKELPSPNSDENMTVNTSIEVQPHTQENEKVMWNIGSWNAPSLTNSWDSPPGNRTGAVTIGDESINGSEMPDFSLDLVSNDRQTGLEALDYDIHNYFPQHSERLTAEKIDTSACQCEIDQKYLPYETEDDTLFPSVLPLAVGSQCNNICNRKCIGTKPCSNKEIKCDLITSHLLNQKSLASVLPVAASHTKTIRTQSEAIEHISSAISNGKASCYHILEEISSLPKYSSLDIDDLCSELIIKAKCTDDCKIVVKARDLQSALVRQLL
Protocol: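 Universal 'all 10-mer' protein binding microarrays (Agilent AMADID 015681) probed with GST-tagged S. cerevisiae TFs (full-length or DBD) made by in vitro transcription/translation (PURExpress), about 100-200 nM. Bound TF was detected with fluorescent anti-GST. Each ungapped 8-mer (which stands for itself and its reverse complement) is scored by the PBM enrichment score (E-score), a modified Wilcoxon-Mann-Whitney statistic from -0.5 to +0.5, computed with the Universal PBM Analysis Suite. Scale: above 0.35 generally sequence-specific binding.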

Row | Sequence | PBM E-score
1 | AAGAGCTG | 0.0198
2 | CGCAGCAC | 0.0114
3 | CACCCGCC | 0.0605
4 | TCATATAA | -0.00059
5 | GACTAAAA | 0.114
6 | CGATCGAA | 0.106
7 | ATATAATG | 0.0839
8 | CCTTACGA | 0.00401
9 | ACCGTATA | -0.00739
10 | ATGCTCCG | -0.114
11 | CATAGAGC | -0.22
12 | CAGTTATA | -0.0494
13 | ATGTCGAA | -0.00122
14 | AACCTCAC | -0.112
15 | CATATCGC | 0.0925
16 | CTATTTAA | -0.0377
17 | ATACTACC | 0.0181
18 | ATTCATCA | 0.132
19 | CCTGACTC | -0.139
20 | ATAAATAA | 0.239
21 | AATGGCCC | -0.158
22 | CAACCGCC | -0.23
23 | GCGCGTCA | 0.0818
24 | ATGTAAGC | 0.305
25 | AAGCACAT | 0.254

Row | Sequence | PBM E-score
26 | AATTTTAC | 0.282
27 | GACAAGTC | 0.00519
28 | AGTAATTA | 0.283
29 | TGAACTAA | -0.063
30 | CGGAGGTA | -0.0635
31 | AAACTAAT | 0.36
32 | AAGCGCTG | 0.212
33 | GGCAGTCA | -0.00415
34 | ATTCAATC | 0.263
35 | GAATCAAA | 0.0378
36 | ATTATCAA | 0.297
37 | GATATACA | 0.0899
38 | AACTAATG | 0.283
39 | ATTGATTA | 0.286
40 | TCGATTAA | 0.301
41 | GGCTGATA | -0.0873
42 | CTTACATC | -0.00465
43 | AGGCAAAC | -0.106
44 | CTTAACTC | 0.0365
45 | CACAAGTA | -0.0393
46 | CCCGCCGA | -0.0624
47 | GCAGCGGA | -0.0753
48 | GCTTACTA | 0.426
49 | CGAAAACG | 0.0757
50 | ATCCGGAC | 0.131

Row | Sequence | PBM E-score
51 | AGTGCGAG | -0.0178
52 | ACACAATC | 0.0563
53 | AGAGAATA | 0.0902
54 | CGCGCACA | 0.257
55 | ACGAACAA | 0.184
56 | TGACAAAA | 0.251
57 | TAATCGGA | 0.152
58 | GGTATCCA | 0.135
59 | AGAATTCA | 0.126
60 | TCCAAGAA | -0.0134
61 | AACGGAAA | 0.219
62 | CGTCAAAC | -0.0838
63 | CGATACAC | 0.00183
64 | CAACCAAA | 0.0894
65 | ATTCCCCG | -0.0432
66 | ACCTTCAT | -0.0561
67 | ATAAGGGG | -0.0559
68 | CAAAGTAA | -0.00082
69 | ACTGTAAG | 0.167
70 | AAAGAACC | 0.0643
71 | CAGAGGGC | -0.213
72 | CCCGCGTC | 0.0369
73 | ATCAATTC | -0.026
74 | TGTACACA | 0.256
75 | CGTACTTC | 0.096

Row | Sequence | PBM E-score
76 | TTAAGCAA | -0.0269
77 | AGTAATCA | 0.297
78 | ACAGACAG | 0.0659
79 | CCGTAATC | 0.143
80 | CTAGCTAG | 0.279
81 | CGACCCGC | 0.0365
82 | CTGGCTAC | -0.259
83 | CAAGAGGG | -0.247
84 | AATCATGA | 0.317
85 | AGTAGCCA | -0.282
86 | AAACGTAC | 0.0592
87 | AAAAGAAT | 0.257
88 | GCAATACA | 0.291
89 | AAATGATC | -0.133
90 | CGTAACCC | -0.0539
91 | AGGTCTCG | -0.2
92 | TCGCGTAA | 0.19
93 | GCGAACAA | 0.275
94 | AGGGGACG | -0.189
95 | GTATCTGA | 0.0184
96 | TTACCTAA | 0.334
97 | GTCTAGTA | 0.0789
98 | CTCATGAC | -0.0193
99 | GACAAGCA | -0.021
100 | ATAACTCC | 0.0565

Row | Sequence | PBM E-score
101 | AATACTCC | -0.123
102 | CGCACTTC | -0.184
103 | GACAAAGA | 0.276
104 | CACCTAGA | -0.156
105 | CGGGTAGA | 0.0106
106 | TTAGCTAA | 0.298
107 | CATTCAGG | -0.0709
108 | AGTAAGCC | 0.156
109 | GGGTAGAC | -0.191
110 | ATCAAGCC | -0.0325
111 | AAGAATGC | 0.0333
112 | ATTACTCC | 0.0689
113 | ATGACATC | 0.232
114 | GATTAGAA | 0.0793
115 | ATAGACCG | -0.0498
116 | ATAAGTTC | 0.197
117 | GAAATTAC | 0.234
118 | AATTTTAA | 0.249
119 | ACATGACA | 0.159
120 | GACTGATC | -0.075
121 | AGTCTCAT | -0.0485
122 | GTTTGTAA | 0.137
123 | AGCGCGAA | 0.21
124 | GGCCGTTA | 0.0668
125 | GTTAATAA | 0.249

Row | Sequence | PBM E-score
126 | ACTAATGG | 0.209
127 | AGCTACTA | 0.0659
128 | GACAGCGC | 0.14
129 | CTTATAAA | 0.275
130 | CCTGCCCA | -0.0659
131 | TATTAAAA | 0.194
132 | AGATCGAC | 0.0578
133 | GTAAGGAC | -0.19
134 | AACGTAGA | 0.0503
135 | GCATAAGC | 0.254
136 | ATATCAGG | 0.00611
137 | GCTTAGCC | -0.148
138 | ATCAGAAG | -0.0366
139 | CTTATAAC | 0.177
140 | AAATTCAC | 0.0164
141 | AGCTTACC | -0.0175
142 | TGATTAAA | 0.123
143 | ACGCATTA | 0.145
144 | ACGCAGAC | 0.0915
145 | CTTCCGCA | 0.0248
146 | GCTGACAA | 0.412
147 | AATTAGGA | 0.0377
148 | AAAAAAAC | 0.121
149 | AAATAAAG | -0.0232
150 | CCACGTGC | 0.00023

Row | Sequence | PBM E-score
151 | ATGTAACC | -0.0284
152 | ATTATTCG | 0.195
153 | TATTATAA | 0.185
154 | CTCGATTA | 0.276
155 | GATGACAC | 0.0339
156 | ACTATAGA | -0.00757
157 | ACCACTAT | 0.0199
158 | AAAATTTG | 0.196
159 | ATTTCTCA | 0.0134
160 | AGAAGGTA | 0.103
161 | GGTGCAGA | -0.217
162 | AATATTAA | 0.281
163 | ATAATATA | 0.227
164 | GACGAAAC | 0.144
165 | ACAAACAC | 0.262
166 | ATAATCCA | 0.252
167 | GGCTTCCC | -0.0469
168 | AAATTAGT | 0.273
169 | ACTAAAAC | 0.116
170 | ACTGGGAA | -0.0452
171 | GACTAATC | 0.362
172 | CCCGCGCG | 0.298
